TGFb inhibitor: inhibitors of TGF-b signaling | HepG2 CAGA-GFP TGF-b/SMAD3 reporter, GFP fluorescence, 18 h; TGF-beta stimulated, 500 pg/mL final | Potency, µM (doses to about 46.1 µM), for inactives: top-dose activity, negative = inhibition, hits mostly inhibitors | AID 588855 | 1.2% of 410,000 active; also: potency is read from the fitted curve at half-maximal effect; % is scaled to controls: 0 for no effect and ±100 for the full control effect; nearly all actives have a fitted effect of over 65% in size
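Using HEPG2 CAGA-GFP reporter cells at 1000 cells/well, we pinned test compounds, stimulated with recombinant TGF-beta (500 pg/mL final) and measured total well GFP after 18 h.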
Giardia kill: kills Giardia lamblia. Giardia lamblia trophozoite viability. activity change, % at 7.66 µM, hits read low. 0.15% of 340,000 active; in the data active = activity change below about -80%; inconclusive = between about -30% and that limit;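 also: parasites exposed to compound for two days anaerobically before the ATP read; % is scaled to controls: 0 for no effect and ±100 for the full control effect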
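Giardia lamblia trophozoites (100 cells/well) were incubated with compounds for 48 h at 37 deg C under anaerobic conditions. Viability was read as ATP content by one-step luminescence after 15-30 min at room temperature.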
HT1080 IDH1KD tx: toxicity to HT-1080 IDH1 knockdown cells (counter line); HT-1080 IDH1 knockdown viability, ATP luminescence, 48 h; AID 686971; 2% of 360,000 active; Potency, µM (titrated, usually from 46.1 µM), for inactives: at the highest dose activity, negative = toxicity, actives largely listed as cytotoxic;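 also: potency is read from the fitted curve at half-maximal effect; 0% = DMSO wells and -100% = cell-free medium wells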
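Luminescent ATP read-out (CellTiter-Glo, 10 min at room temperature) after 48 h compound exposure at 37 °C gave viability of IDH1-knockdown HT-1080 cells. Activity was normalised to DMSO and cell-free wells, then fitted as concentration-response curves.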
HT1080NT lethal: kills 2HG-producing HT-1080-NT fibrosarcoma cells. Potency, µM (titrated, usually from 46.1 µM), for the others: top-dose activity, negative = less viability, hits mostly cytotoxic. HT-1080-NT fibrosarcoma viability, CellTiter-Glo ATP luminescence, 48 h. 1.6% of 360,000 active;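 also: NT is the 2HG producing partner of a matched IDH1 knockdown line; potency is read from the fitted curve at half-maximal effect; 0% = DMSO-treated cells and -100% = media-only wells without cells; nearly all actives have a fitted effect of over 55% in size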
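A 48-hour cytotoxicity screen used HT-1080-NT cells plated 2 hours before compound delivery. ATP-based CellTiter-Glo luminescence measured viability, normalized to DMSO and no-cell controls.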
HepG2 tox-1: kills HepG2 cells in TGF-b inhibitor counter-screen; HepG2 CAGA-GFP viability, ATP luminescence, 18 h; Potency, µM (titrated, usually from 46.1 µM), for the others: top-dose activity change, negative = cytotoxicity, usual class: cytotoxic; 0.76% of 410,000 active; AID 588856; also: potency is read from the fitted curve at half-maximal effect
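CellTiter-Glo luminescence gave cytotoxicity after 18 hours at 37 degrees C. The cells were HepG2 CAGA-GFP in 1% FBS DMEM, stimulated with 500 pg/mL TGF-beta after compound addition. %Activity was normalised to no-cell wells (complete cell-killing) and DMSO (no toxicity), and curves were fitted and classified.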
IL1B secr inh: inhibitors of inflammasome signaling (IL-1 beta secretion); activity change, % at 57.5 µM; THP-1 LPS/ATP IL-1B secretion, AlphaLISA, 16 h; active compounds read low; 4.7% of 360,000 active; in the data active = activity change below about -50%; inconclusive = mostly about -30% to -49%; also: % is scaled to controls: 0 for no effect and ±100 for the full control effect
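THP-1 cells pretreated 1 hr with compounds (up to 57.5 uM final), then stimulated with LPS (250 ng/mL final) plus ATP (1.25 mM final); secreted IL-1B measured by AlphaLISA after 16 hr, decreased signal indicating inhibition.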
TGFb confirm: TGF-b pathway inhibition, cherry-pick retest; 63% of 1,600 active; HepG2 CAGA-GFP TGF-b reporter, GFP fluorescence, 18 h; cells stimulated with TGF-beta, 500 pg/mL; Potency, µM (titrated, usually from 46.1 µM), for the others: at the highest dose activity, negative = inhibition, hits mostly inhibitors; shares compounds with TGFb inhibitor; also: potency is read from the fitted curve at half-maximal effect; % is scaled to controls: 0 for no effect and ±100 for the full control effect; nearly all actives have a fitted effect of over 65% in size
HepG2 tox-2: HepG2 cytotoxicity, TGF-b inhibitor counterscreen; shares compounds with TGFb inhibitor; HepG2 CAGA-GFP viability, ATP luminescence, 18 h; cells stimulated with TGF-beta, 500 pg/mL; Potency, µM (series often up to 46.1 µM), for inactives: top-dose activity, negative = cytotoxicity, most hits filed as inhibitors; 27% of 1,600 active; AID 720535; also: potency is read from the fitted curve at half-maximal effect; % is scaled to controls: 0 for no effect and ±100 for the full control effect; nearly all actives have a fitted effect of over 70% in size
TGFb CCL64 inh: blocks TGF-b signaling in CCL64 reporter cells; shares compounds with TGFb inhibitor; CCL64 CAGA-GFP reporter, TGF-b stimulated, GFP fluorescence, 18 h; Potency, µM (series often up to 46.1 µM), inactives show top-dose activity, negative = inhibition, most hits filed as inhibitors; 41% of 1,600 active; AID 720536; also: potency is read from the fitted curve at half-maximal effect; nearly all actives have a fitted effect of over 65% in size
TGFb COP inh: blocks TGF-b signaling in HepG2 COP reporter. AID 720537. HepG2 COP-GFP TGF-b reporter, GFP fluorescence, 18 h; cells stimulated by added recombinant TGF-beta. shares compounds with TGFb inhibitor. Potency, µM (top dose mostly 46.1 µM), inactives show at the top dose activity, negative = inhibition, hits mostly inhibitors. 3% of 1,600 active; also: potency is read from the fitted curve at half-maximal effect; nearly all actives have a fitted effect of over 70% in size
An asterisk follows results filed as active; ? = inconclusive; · = not tested or not shown. Only some compounds are listed: those with a hit (about 6.5% of all), similar ones and a draw of the others. Unless noted, calls follow the shape of the dose curve; as a rule, active = well fitted curve in the direction sought with a large enough effect; inconclusive = small, poorly fitted or top-dose-only effect, or another doubt; inactive = no such curve, though single readings can be large; an effect the other way counts as inactive or inconclusive.

SMILES	TGFb inhibitor	Giardia kill	HT1080 IDH1KD tx	HT1080NT lethal	HepG2 tox-1	IL1B secr inh	TGFb confirm	HepG2 tox-2	TGFb CCL64 inh	TGFb COP inh
O=[N+]([O-])c1cc2c(c3cccnc13)COCO2	?	7.6	-19.4%	0.2%	-4.8%	-10.1	18.4µM*	-25.1%	6.6%	2.0%
COc1ccccc1NC(=S)N=Nc1c(O)[nH]c2ccc(Br)cc12	?	-20.2	-21.1%	7.7%	11.4%	0.0	?	?	3.26µM*	-2.6%
Cc1ccc2c(c1)nnn2C1CCN(CC(=O)Nc2ccccc2N2CCOCC2)CC1	10µM*	32.3	?	?	-47.8%	-52.9*	?	?	?	9.8%
COc1cc(OC)cc(C(=O)NCCCCCCNC(=O)c2cc(OC)cc(OC)c2)c1	-81.0%	-1.7	-2.2%	-6.5%	-30.5%	27.6	-11.7%	-7.1%	5.6%	2.9%
CCCc1c(-c2cccc(Cl)c2)ncn1CCc1ccccc1OC	·	·	?	?	·	-21.4	·	·	·	·
O=C(C1CCC(=O)N(C2CCCCCC2)C1)N1CCN(c2ccccc2Cl)CC1 (stereo unspecified)	7.08µM*	-24.9	0.8%	?	-85.8%	13.2	-28.6%	-19.8%	?	-0.5%
COC(=O)[C@@]12CCCCN1[C@H](c1ccc(-c3ccc(C(C)=O)cc3)cc1)[C@@H]1C(=O)N(C)C(=O)[C@@H]12	25.8%	?	8.7%	1.3%	5.7%	-13.1	·	·	·	·
COc1ccc(S(=O)(=O)/N=C2\C=C(Nc3ccc(O)cc3)C(=O)c3ccccc32)cc1	0.794µM*	-4.9	2.06µM*	1.84µM*	0.891µM*	-96.2*	0.581µM*	4.11µM*	1.3µM*	?
CCOC(=O)c1cnn(-c2cc(Oc3ccccc3)ncn2)c1N	4.5%	11.3	21.6%	21.8%	2.4%	-17.4	·	·	·	·
COc1cc(CNC(=O)C2CCCN2S(=O)(=O)c2ccccc2)cc(OC)c1OC (stereo unspecified)	-0.6%	20.9	3.3%	-5.6%	-11.8%	17.2	·	·	·	·
CC(=O)c1ccc(OC(=O)CCNC(=O)c2ccccc2)cc1	1.1%	12.3	5.3%	7.2%	-6.1%	12.5	·	·	·	·
Cc1ccc(S(=O)(=O)Nc2cccc3cccnc23)c([N+](=O)[O-])c1	4.47µM*	-3.8	2.06µM*	?	-27.0%	-72.8*	-18.1%	?	?	43.2%
CCCCNc1c(-c2ccc(OC)c(SC(C)CC)c2)nc2ccc(Cl)cn12 (stereo unspecified)	10µM*	2.2	-4.6%	7.3%	-6.3%	-66.2*	?	-18.8%	?	-5.2%
COc1ccc(S(=O)(=O)n2nc(-c3ccc(Cl)cc3)cc2N)cc1	12.6µM*	5.8	18.4µM*	18.4µM*	-18.4%	-11.5	?	?	?	31.8%
CC(C)N(CCNC(=O)c1cn(C)c2ccc(S(=O)(=O)N(C)C)cc2c1=O)Cc1ccccc1	-8.6%	-29.9	-7.6%	0.1%	-20.7%	3.1	·	·	·	·
COC(=O)c1sc2nc(C)cc(-c3ccccc3)c2c1N	11.7%	-17.6	14.7%	16.1%	-14.7%	-1.6	·	·	·	·
CCOC(=O)c1ccc(-c2ccc(/C=C(\C#N)C(=O)NCC3CCCO3)o2)cc1 (stereo unspecified)	3.3%	4.9	-2.1%	-6.6%	-6.7%	0.0	·	·	·	·
N#C/C(=N\Nc1ccc(Cl)c(Cl)c1)C(=O)C1CC1	7.08µM*	-14.3	2.91µM*	?	-28.9%	?	2.31µM*	6.51µM*	6.51µM*	63.7%
CCC(C)Sc1cccc(-c2nc3cc(C)ccn3c2NCc2ccccc2)c1 (stereo unspecified)	15.8µM*	-8.2	26.4µM*	20.9µM*	-1.4%	-72.5*	?	?	16.4µM*	50.6%
Fc1ccccc1-c1nnc2ccc3ccccc3n12	9.2%	-4.8	0.5%	-7.7%	0.6%	5.0	·	·	·	·
Cc1ccc(-c2cc(C(=O)N3CCC(C)CC3)c3ccccc3n2)cc1	?	3.2	-28.8%	?	-37.4%	4.8	·	·	·	·
COc1ccc(C(=O)NCC(=O)OCC(=O)c2cc(OC)c(OC)c(OC)c2)cc1OC	6.5%	5.2	9.7%	6.0%	-2.3%	12.4	·	·	·	·
O=S(=O)(Nc1cccc2cccnc12)c1ccccc1	7.08µM*	3.7	23.1µM*	25.9µM*	-13.7%	-104.3*	23.1µM*	?	11.6µM*	36.5%
Cc1ccc(-n2cnnn2)cc1Cl	24.9%	6.6	5.5%	5.6%	13.2%	22.2	·	·	·	·
CC(=O)c1ccc(NC(=S)NCCCn2ccnc2)cc1	5.0%	19.5	19.8%	2.9%	-9.9%	10.7	·	·	·	·
Cn1cnnc1Sc1ccc(/C=C/C(=O)c2ccc(O)cc2)cc1[N+](=O)[O-]	?	-3.9	18.4µM*	18.4µM*	-3.4%	-101.4*	2.59µM*	9.2µM*	23.1µM*	?
CCO[C@@H]1OC(C(=O)NCc2ccccc2)=C[C@H](c2ccc(C(F)(F)F)cc2)[C@H]1CCCO	17.8µM*	-20.1	?	-27.8%	-9.2%	-57.1*	?	-28.2%	20.6µM*	32.5%
Brc1ccccc1OCCOCCOc1cccc2cccnc12	-20.8%	15.9	?	-25.5%	-27.6%	-23.6	·	·	·	·
O=C(O)C(=O)/C(=C\c1ccc([N+](=O)[O-])cc1)c1ccc2ccccc2n1	13.2%	-11.5	9.1%	16.7%	2.2%	-0.2	·	·	·	·
